Screening data deposited in PubChem BioAssay by National Center for Advancing Translational Sciences (NCATS).
TDP1 block: blocks human tyrosyl-DNA phosphodiesterase 1 | Q9NUW8 | hit rate 0.28% among 350,000 | AID 485290 | Potency, µM (doses to about 130 µM), for the others: at the top dose activity change, negative = inhibition, usual class: inhibitors | recombinant TDP1, AlphaScreen DNA substrate cleavage; further: potency means the concentration at half of the fitted maximal effect; nearly all actives have a fitted effect of over 40% in size
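Compounds were preincubated with Tdp1 (1 nM final) for 15 min at room temperature before substrate (15 nM final) started a 5 min reaction; beads (10 ug/ml final) were then added for 10 min before AlphaScreen detection.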
TDP1 cell noCPT: qHTS for Inhibitors of human tyrosyl-DNA phosphodiesterase 1 (TDP1): qHTS in cells in absence of CPT; AID 686978, 2013; hit rate 15% among 420,000; Potency, µM (titrated, usually from 46.2 µM), for the others: at the highest dose activity change, negative = growth inhibition, actives largely listed as inhibitors; DT40 Tdp1-/- hTDP1 cells, no CPT, ATP luminescence, 48 h; further: potency means the concentration at half of the fitted maximal effect; nearly all actives have a fitted effect of over 55% in size
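Chicken DT40 Tdp1-/- cells stably complemented with human TDP1 were seeded at 400 cells/well with DMSO in place of 20 nM camptothecin. After compound pinning, cells grew at least 48 hr at 37 °C; viability read by CellTiter-Glo luminescence.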
DT40 TDP1 CPT: growth inhibition of DT40 Tdp1-/-;hTDP1 cells with camptothecin (screen for TDP1 inhibitors); Potency, µM (highest dose often 46.2 µM), without a hit: top-dose activity change, negative = growth inhibition, hits mostly inhibitors; hit rate 12% among 420,000; chicken DT40 Tdp1-/-;hTDP1 cells + 20 nM CPT, ATP luminescence, 48 h; AID 686979; further: potency means the concentration at half of the fitted maximal effect; nearly all actives have a fitted effect of over 55% in size
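Chicken DT40 Tdp1-/- cells complemented with human TDP1, 400 cells/well, exposed to compounds plus 20 nM camptothecin for at least 48 h at 37 C; viability read as ATP content by CellTiter-Glo luminescence.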
IL-1B inflam inh: blocks inflammasome-driven IL-1 beta release; hit rate 4.7% among 360,000; activity change, % at 57.5 µM; THP-1 LPS/ATP IL-1B secretion, AlphaLISA, 16 h; stronger effect = lower value; in the data active means activity change below about -50%; inconclusive means mostly about -30% to -49%
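THP-1 cells pretreated 1 hr with compounds (up to 57.5 uM final), then stimulated with LPS (250 ng/mL final) plus ATP (1.25 mM final); secreted IL-1B measured by AlphaLISA after 16 hr, decreased signal indicating inhibition.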
Six1-Eya2 inh: inhibitors of human Six1/Eya2 interaction. AlphaScreen GST-Six1/His-Eya2 binding, biochemical; stronger effect = lower value. activity change, % (concentration not given with the values). hit rate 0.56% among 360,000; in the data active means activity change below about -65%; inconclusive means mostly about -30% to -63%
Target sequence (O00167 whole entry, looked up): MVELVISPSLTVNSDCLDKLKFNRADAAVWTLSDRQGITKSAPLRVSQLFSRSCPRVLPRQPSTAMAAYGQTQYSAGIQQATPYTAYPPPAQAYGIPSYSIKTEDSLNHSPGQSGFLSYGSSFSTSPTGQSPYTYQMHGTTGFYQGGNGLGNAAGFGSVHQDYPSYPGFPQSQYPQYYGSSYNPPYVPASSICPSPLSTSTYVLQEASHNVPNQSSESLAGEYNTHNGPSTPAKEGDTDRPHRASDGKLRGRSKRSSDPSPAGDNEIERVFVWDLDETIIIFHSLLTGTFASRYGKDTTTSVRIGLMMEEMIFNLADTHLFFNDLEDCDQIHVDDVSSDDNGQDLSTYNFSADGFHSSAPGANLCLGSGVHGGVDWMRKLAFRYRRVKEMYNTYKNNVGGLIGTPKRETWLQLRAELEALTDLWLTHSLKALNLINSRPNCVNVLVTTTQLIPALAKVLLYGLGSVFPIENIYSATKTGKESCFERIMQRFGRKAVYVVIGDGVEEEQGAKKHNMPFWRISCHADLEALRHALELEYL
Target sequence (Q15475 whole entry, looked up): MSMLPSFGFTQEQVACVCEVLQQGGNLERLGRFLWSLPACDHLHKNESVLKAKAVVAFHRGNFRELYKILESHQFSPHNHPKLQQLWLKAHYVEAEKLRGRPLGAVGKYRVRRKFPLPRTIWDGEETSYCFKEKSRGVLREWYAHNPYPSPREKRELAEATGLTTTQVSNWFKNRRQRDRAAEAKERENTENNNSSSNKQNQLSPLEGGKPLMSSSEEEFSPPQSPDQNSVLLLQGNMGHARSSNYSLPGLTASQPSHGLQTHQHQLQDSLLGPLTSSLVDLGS
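GST-Six1 + His-Eya2 (5X stock: 250/500 nM); Tris pH 8.0, 300 mM NaCl, 0.05% BSA, 0.02% Tween 20; GSH donor/Ni acceptor beads; 1 h 37 °C dark; AlphaScreen readout.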
CtBP-E1A inh: blocks the CtBP interaction with E1A; AlphaScreen GST-E1A/His-CtBP binding, 1536-well; stronger effect = lower value; activity change, % (no concentration beside the values); hit rate 0.49% among 340,000; in the data active means activity change below about -65%; inconclusive means mostly about -30% to -63%
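AlphaScreen with 125 nM GST-E1A and 125 nM His-CtBP (5X stocks) in Tris pH 8.0, 300 mM NaCl, BSA, Tween 20, TCEP. Compounds preincubated 2 h at 37 deg C, then glutathione donor/nickel acceptor beads added for 1 h at 37 deg C in dark.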
* hit, by the source's call; ? = inconclusive; . = no result given; ! = repeats disagree; [ ] = remark or other dose. Shown are actives, neighbours in structure and some others; about 18% of the full set was active somewhere. Unless noted, the call rests on the fitted dose curve; in most records, active means well fitted curve in the direction sought with a large enough effect; inconclusive means small, poorly fitted or top-dose-only effect, or another doubt; inactive means no such curve, though single readings can be large; an effect the other way counts as inactive or inconclusive. On the % scale 0 is the no-effect control and ±100 the full control effect.

SMILES	TDP1 block	TDP1 cell noCPT	DT40 TDP1 CPT	IL-1B inflam inh	Six1-Eya2 inh	CtBP-E1A inh
CC1(C)S[C@@H]2[C@H](NC(=O)C3(N)CCCCC3)C(=O)N2[C@H]1C(=O)O	6%	2%	13%	.	.	.
COc1ccccc1OCCSc1nnc(C)n1-c1ccccc1	4%	-13%	-22%	0	1	-1
COc1cc2c(cc1OC)OC(C)(C)C=C2	8%	-6%[9.04 µM]	6%[9.04 µM]	.	.	.
Cc1ccc(NC(=O)c2sc3nc(N4CCOCC4)c4c(c3c2N)CCCC4)cc1	.	?	-9%	-23	-18	-5
COc1ccc(NC(=O)N(Cc2cccnc2)Cc2ccccc2Cl)c(OC)c1	.	?	18µM*	-25	-5	-6
CC(C)(C)c1csc(NC(=O)c2ccncc2)n1	8%	21µM*	?	19	9	.
Cc1cccc(Cn2c(=O)n(CCCC(=O)NCc3ccco3)c(=O)c3ccccc32)c1	0%	21µM*	9.2µM*	?	-5	-17
CC(C)c1ccc(/C=N/NC(=O)CN(c2cccc(Cl)c2Cl)S(C)(=O)=O)cc1	3%	?	29µM*	?	2	-5
O=S(=O)(NCC1CCCO1)c1ccccc1 (stereo not given)	5%	6%	-5%	12	-8	9
COc1ccc2c(c1)OC[C@H]1[C@H]2N2C(=O)c3cc(OC)ccc3NC(=O)[C@@]2(C)[C@H]1c1ccccc1	7%	?	?	0	-9	-1
CCCCn1c(O)c(N=NC(=O)c2ccco2)c2ccccc21	0%	18µM*	?	-11	-28	-20
O=C(c1ccc(CS(=O)c2ccccc2Cl)o1)N1CCOCC1 (stereo not given)	3%	13%	-7%	10	1	2
COC(=O)COc1ccc(Oc2nc(NC(C)(C)C)nc(N3CCOCC3)n2)nn1	1%	-5%	-23%	.	.	.
COc1ccc(NC(=S)N2CCN(C(=O)C3CCCO3)CC2)cc1 (stereo not given)	-4%	-3%	1%	17	6	-8
CCOc1cccc(C2C(C(=O)c3cccs3)=C(O)C(=O)N2Cc2cccnc2)c1 (stereo not given)	-3%	10%	-8%	4	2	-7
Cc1ccc(C(=O)NC(=S)Nc2ccc(-c3ccc(CO)o3)cc2)cc1	0%	10µM*	?	0	2	0
Cc1c(Cl)cccc1NC(=O)CSC(N)=O	-3%	16µM*	21µM*	-92*	0	9
S=c1nc2ccccc2c2nc(-c3ccccc3)[nH]n12	8%	9.2µM*	21µM*	26	-25	-12
CCOC(=O)N1CCc2cc(OC)c(OC)c3c2c1cc1cc(OC)c(OC)cc13	.	12µM*	?	3	-10	-9
CCOC(=O)/C(=N\Nc1ccccc1Cl)N1CCN(Cc2ccccc2)CC1	2%	?	?	-18	2	-9
COc1ccc(-c2cc(C(=O)N/N=C/c3ccc(OC)c(COCC(F)(F)C(F)F)c3)c3ccccc3n2)c(OC)c1	0%	5.8µM*	5.8µM*	-9	-11	-7
COc1ccc(NC(=O)CCCN2C(=O)COc3ccc(C)cc32)cc1OC	5%	?	?	.	.	.
Cc1ccc(CN(C(=O)COc2cc(C)c(Cl)c(C)c2)c2ccccn2)o1	5%	18µM*	?	.	.	.
O=C(CCCCn1c(=O)c2ccccc2n(Cc2ccc(Cl)cc2)c1=O)NCc1ccccc1Cl	-4%	16µM*	15µM*	.	.	.
